# Most compounds without a hit are left out; they make up all but 6% or so of the library.
# D1 agonist = human D1 receptor agonism; P21728; activation, % at 2 µM; HEK293 T-REx D1 cells, calcium flux, agonist mode; 360,000 compounds, 1% hits; in the data active means activation above about 30%; further: 0% is about no effect
# Target sequence (P21728 whole entry, looked up): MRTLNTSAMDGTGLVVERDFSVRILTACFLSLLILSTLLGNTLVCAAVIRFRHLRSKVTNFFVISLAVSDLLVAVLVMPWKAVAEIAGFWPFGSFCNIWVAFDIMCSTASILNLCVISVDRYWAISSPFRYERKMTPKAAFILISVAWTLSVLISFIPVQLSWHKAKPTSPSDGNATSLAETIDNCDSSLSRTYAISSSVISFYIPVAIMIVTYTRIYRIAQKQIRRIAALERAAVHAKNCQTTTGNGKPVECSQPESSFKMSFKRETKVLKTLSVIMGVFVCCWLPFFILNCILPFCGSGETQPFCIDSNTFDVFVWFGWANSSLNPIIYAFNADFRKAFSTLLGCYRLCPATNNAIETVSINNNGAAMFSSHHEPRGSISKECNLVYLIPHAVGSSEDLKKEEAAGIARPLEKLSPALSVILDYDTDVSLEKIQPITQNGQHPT
#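 Inducible HEK293 T-REx D1 cells, force-coupled to calcium signalling, were plated at 4000 cells/well with tetracycline and held overnight at 30 C. After no-wash calcium dye loading, compound-evoked calcium rise over 180 s flagged agonists.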
# D1 antag = antagonists of human D1 dopamine receptor. P21728. HEK293 TREx D1 cells, calcium flux, dopamine EC80; active compounds read low. activity change, negative = inhibition, % at 10 µM. 360,000 compounds, 3.2% hits. AID 504652; in the data active means activity change below about -30%; further: on the % scale 0 is the no-effect control and ±100 the full control effect
#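 Cells carrying a force-coupled, tetracycline-inducible human D1 receptor report calcium flux. Each well gets a 10 s baseline, compound with 180 s monitoring, then an EC80 dopamine stimulus with a second 180 s kinetic read.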
# D1 PAM = enhances dopamine response at the human D1 receptor; P21728; HEK293 TREx D1 cells, calcium flux, dopamine EC20 potentiation; potentiation, % at 10 µM; 360,000 compounds, 0.036% hits; AID 504651; in the data active means potentiation above about 30%; further: 0% is about no effect
# DRD3 antagonist = D3 dopamine receptor (human) antagonism; P35462; D3R cells, DiscoveRx beta-arrestin luminescence, antagonist mode; active compounds read low; max response, negative = inhibition, %; 360,000 compounds, 2.5% hits; in the data active means max response below about -50%; inconclusive means no clear call, values can overlap the other calls; further: on the % scale 0 is the no-effect control and ±100 the full control effect
#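 Cells expressing the human receptor were seeded at 1500 cells/well, incubated overnight at 37 degrees C in 5% CO2, then exposed to library compounds with dopamine controls for 90 minutes at 37 degrees C before luminescent detection.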
# D3 ag = D3 dopamine receptor (human) agonism | P35462 | D3R DiscoveRx beta-arrestin cells, luminescence, 90 min | max activation, % | 410,000 compounds, 0.58% hits; in the data active means max activation above about 30%; further: 0% is about no effect
#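 Cells at 1500/well, incubated overnight, then treated with pinned compounds (dopamine as control) for 90 min at 37 degrees C. DiscoveRx reagent added for 30 - 60 minutes at room temperature; luminescence read.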
# An asterisk follows results filed as active; ? = inconclusive; / = no result given.
SMILES,D1 agonist,D1 antag,D1 PAM,DRD3 antagonist,D3 ag
Cc1nc(-n2nc(C)c(Cc3ccccc3Cl)c2C)sc1C(=O)N1CCCCC1C (configuration not stated),0,-13,2,/,-3
Cc1ccc(CNC(=O)c2cc(NS(=O)(=O)c3ccc(C)cc3)ccn2)cc1,-1,-32*,3,/,7
COc1ccc([C@H]2CC(=O)C=C(c3ccc4ccccc4c3)C2)cc1OC,-1,-14,5,38,42*
CC(=O)Nc1ccc(NC(=O)C(C)OC(=O)c2c(C)nn(-c3ccccc3)c2Cl)cc1 (configuration not stated),2,-1,/,6,5
NC(c1csc(Nc2ccc(C(F)(F)F)cn2)n1)C1CCCCC1 (configuration not stated),/,/,/,-53*,-13
O=C(Nc1ccc2nc3n(c(=O)c2c1)CCCCC3)c1c(F)ccc([N+](=O)[O-])c1F,5,-42*,-1,-59*,-6
Cc1ccc(C(=O)NNC2=Nc3cccc4cccc2c34)cc1,7,1,-4,-74*,-25
Cc1ccc(C2=Nc3ccccc3N(CC(=O)NCc3ccc(F)cc3)C(=O)C2)cc1C,3,-2,-4,/,-12
COc1ccc(Cc2nc3ccc(C(=O)NCc4cc(Br)ccc4OC)cc3o2)cc1,7,9,0,/,-20
COc1cccc(CC2(CO)CCCN(Cc3ccc(CN4CCCCC4)s3)C2)c1 (configuration not stated),4,-1,-5,0,-10
CCOC(=O)CSC1=C(C#N)C(=O)NC(c2ccc(OC)c(OC)c2)S1 (configuration not stated),3,7,-5,-67*,-1
Cc1ccc2oc(-c3ccc(Cl)c(NC(=O)c4ccc(-c5ccccc5[N+](=O)[O-])o4)c3)nc2c1,0,14,-5,/,3
Cc1cc(C(=O)NCCCN2CCOCC2)n(-c2ccccc2)n1,0,0,1,0,1
OC(COCC1COc2ccccc2O1)CN1CCN(c2ccccc2)CC1 (configuration not stated),3,2,0,-7,33*
CCN(CC1COc2ccccc2O1)S(=O)(=O)c1ccc(C)cc1 (configuration not stated),10,-33*,-4,-21,-3
COc1ccccc1NC(=O)CSc1nc(O)c(C/C=C/c2ccccc2)c(=O)[nH]1,1,-5,-1,/,-3
CN(Cc1ccc(F)cc1)S(=O)(=O)c1nnc(NC(=O)c2ccccc2)s1,18,-21,-1,0,-5
Cc1ccc(S(=O)(=O)Nc2ccc3cn[nH]c3c2)c(C)c1,4,-21,-7,-10,-1
COc1ccc(S(=O)(=O)c2nnn(-c3cc(Cl)c(OC)cc3OC)c2C)cc1,61*,7,-4,/,-11
CN1CCC(C2(O)c3ccccc3CCc3ccccc32)CC1,13,-30,-4,-16,-44
O=C1c2ccccc2C(=O)C1c1ccc(F)cc1,/,/,/,/,62*
COC(=O)c1cccc(NC(=S)Nc2ccc(Cl)c(Cl)c2)c1,7,-31*,-4,5,-14
CCC1(c2ccc(F)cc2)NC(=O)N(CC(=O)N2c3ccccc3CC2C)C1=O (configuration not stated),85*,4,5,11,0
Cc1cc(C)cc(OCC(=O)Nc2ccc(Cl)c(-c3nc4ncccc4o3)c2)c1,2,-6,-5,/,-9
COc1ccc(CC(=O)NC2CC(=O)N(c3ccc4c(c3)OCCO4)C2)cc1 (configuration not stated),-4,/,-1,/,10
SMILES,D1 agonist,D1 antag,D1 PAM,DRD3 antagonist,D3 ag
COc1ccc(CNC(=O)C2=CC(c3cccc(OC)c3)=NS(=O)(=O)N2C)cc1,1,-13,-2,/,1
O=S(=O)(c1ccc(F)cc1)N(Cc1nc(-c2ccccc2)no1)C1CCCCC1,21,-6,0,/,-3
O=C(CN1C(=O)c2ccccc2S1(=O)=O)N1CCN(Cc2ccc3c(c2)OCO3)CC1,8,1,0,-3,0
C=CCc1ccccc1OCC(O)CNC1CCCC1 (configuration not stated),21,-3,-5,-2,-8
Cc1ccc(Cl)c(OCCN2CCc3ccccc3C2)c1,0,-40*,-22,-60*,7
Cc1ccc(S(=O)(=O)NCCSc2nnnn2-c2cc(C)ccc2C)cc1,10,-40*,-1,25,0
COc1cc(CNCc2ccccn2)ccc1OCc1c(Cl)cccc1Cl,41*,5,3,-23,-24
COc1cc2[nH]c(=S)n(C3CC3)c(=O)c2cc1OC,3,-31*,0,-58*,-12
C(=N\N1CCN(Cc2ccccc2)CC1)/c1cccs1,1,0,-7,-73*,1
O=C(Cn1cc(C(F)(F)F)ccc1=O)Nc1ccccc1,2,11,4,-12,3
Cc1ccc(NC(=O)CCCn2c3ccccc3c(=O)c3cc(C)ccc32)c(Br)c1,1,5,2,/,39*
